{
  "source": "PubChem BioAssay AID720704",
  "about": "(The Scripps Research Institute Molecular Screening Center, 2013)",
  "note": "Among all 370,000 compounds or so, about 660 (0.18%) were called active. This is one part of a sample in which actives are shown more often than they occur. A number with no mark means an inactive call. Cut-off read from the data, not from the text of the source: active = inhibition above about 11%; inactive = the rest.",
  "data": [
    {"biological_target": "1-phosphatidylinositol 4,5-bisphosphate phosphodiesterase beta-3 (Homo sapiens) (UniProt Q01970)", "sequence (Q01970 whole entry, looked up)": "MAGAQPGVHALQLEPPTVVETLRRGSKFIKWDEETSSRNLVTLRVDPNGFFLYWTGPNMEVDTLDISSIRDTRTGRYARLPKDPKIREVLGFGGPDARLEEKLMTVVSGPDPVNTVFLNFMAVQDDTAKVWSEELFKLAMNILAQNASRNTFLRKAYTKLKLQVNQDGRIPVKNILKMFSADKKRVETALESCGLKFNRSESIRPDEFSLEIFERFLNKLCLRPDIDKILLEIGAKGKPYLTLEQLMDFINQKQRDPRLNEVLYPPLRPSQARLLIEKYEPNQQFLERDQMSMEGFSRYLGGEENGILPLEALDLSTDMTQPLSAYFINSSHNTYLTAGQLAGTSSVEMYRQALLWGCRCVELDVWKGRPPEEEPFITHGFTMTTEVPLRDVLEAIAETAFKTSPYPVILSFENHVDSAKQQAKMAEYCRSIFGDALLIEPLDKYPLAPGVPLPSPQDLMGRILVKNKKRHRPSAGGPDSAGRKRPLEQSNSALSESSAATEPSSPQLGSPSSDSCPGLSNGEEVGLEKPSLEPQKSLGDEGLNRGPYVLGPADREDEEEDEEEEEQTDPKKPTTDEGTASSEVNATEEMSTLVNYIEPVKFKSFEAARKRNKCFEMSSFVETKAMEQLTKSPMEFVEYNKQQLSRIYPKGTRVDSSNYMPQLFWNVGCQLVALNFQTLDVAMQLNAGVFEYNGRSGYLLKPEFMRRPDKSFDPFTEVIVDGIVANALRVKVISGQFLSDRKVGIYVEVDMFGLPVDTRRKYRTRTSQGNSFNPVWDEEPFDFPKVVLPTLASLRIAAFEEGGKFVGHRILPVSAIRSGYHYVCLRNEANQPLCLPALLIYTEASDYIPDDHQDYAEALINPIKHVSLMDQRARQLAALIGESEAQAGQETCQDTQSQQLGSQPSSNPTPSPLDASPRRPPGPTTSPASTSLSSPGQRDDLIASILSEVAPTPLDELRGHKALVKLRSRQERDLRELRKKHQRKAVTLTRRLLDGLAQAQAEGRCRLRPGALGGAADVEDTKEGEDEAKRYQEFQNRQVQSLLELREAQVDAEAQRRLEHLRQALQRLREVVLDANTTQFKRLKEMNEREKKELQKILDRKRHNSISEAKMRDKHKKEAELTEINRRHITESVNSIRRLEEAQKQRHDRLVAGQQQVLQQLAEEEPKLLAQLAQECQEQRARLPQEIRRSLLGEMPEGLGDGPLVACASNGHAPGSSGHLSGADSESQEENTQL", "assay": "human PLC-beta3 inhibitors, primary screen, biochemical, fluorescence (AID 720704);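 note: 0% = median of compound wells on plate and 100% = full blocker control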", "settings": "Purified PLC-beta3, fluorogenic substrate, at 12.2 µM, hits give high values", "values": [
      {"smiles": "CC1Cc2ccccc2N1C(=O)Cn1cnc2ccccc2c1=O", "note": "(configuration not stated)", "inhibition": "-1.51%"},
      {"smiles": "O=S(=O)(c1ccc(F)cc1)N1CCN=C1SCc1cccc(F)c1", "inhibition": "-7.5%"},
      {"smiles": "Cc1cc(NC(=O)CSCc2ccccc2C)no1", "inhibition": "-0.65%"},
      {"smiles": "CCc1cc2c(=O)c(-c3ccon3)c(N)oc2cc1OC", "inhibition": "-1.51%"},
      {"smiles": "NC(=O)C1CC=CCC1C(=O)OCC(Cl)=C(Cl)Cl", "note": "(configuration not stated)", "inhibition": "-21%"},
      {"smiles": "Cc1ccc(NC(=O)C(C)OC(=O)Cc2c[nH]c3ccccc23)cc1S(=O)(=O)N1CCOCC1", "note": "(configuration not stated)", "inhibition": "-3.66%"},
      {"smiles": "Cc1cccc([C@H]2[C@@H]3C=CC[C@@H](C)[C@@H]3C(=O)N2Cc2ccccc2)c1", "inhibition": "-3.88%"},
      {"smiles": "CC(C)CCN(C(=O)c1csnn1)C(C(=O)NC1CCCC1)c1ccccc1", "note": "(configuration not stated)", "inhibition": "-3.64%"},
      {"smiles": "CCC(C)(C(=O)NC1CCCCC1)N(C)C(=O)c1ccc2c(c1)OCO2", "note": "(configuration not stated)", "inhibition": "3.07%"},
      {"smiles": "O=C(NC1CC1)C1CCCN(C(=O)NC2CCCCC2)C1", "note": "(configuration not stated)", "inhibition": "-7.45%"},
      {"smiles": "Cc1c(C)c2ccc(OCC(=O)N3CCN(c4cccc(Cl)c4)CC3)cc2oc1=O", "inhibition": "-8.02%"},
      {"smiles": "CCOC(=O)c1cnc(-n2nc(C)cc2C)nc1NNc1cc(C)nc(-c2ccccc2)n1", "inhibition": "1.49%"},
      {"smiles": "CCc1c(Nc2ccccc2C)nc(N)[nH]c1=O", "inhibition": "14.8% (active)"},
      {"smiles": "CC1=C(C(=O)N2CCOCC2)CC(CC(=O)NCc2cccc3ccccc23)C(=O)N1CCC1=CCCCC1", "note": "(configuration not stated)", "inhibition": "3.78%"},
      {"smiles": "COc1ccc(CC(NC(C)=O)C(=O)NC2CCN(C(=O)c3ccc(OC)c(OC)c3)CC2)cc1OC", "note": "(configuration not stated)", "inhibition": "2.51%"},
      {"smiles": "C=CCn1c(SCc2ccc(Cl)c(Cl)c2)nnc1C(CO)NC(=O)c1ccc(OC)cc1", "note": "(configuration not stated)", "inhibition": "4.74%"},
      {"smiles": "Cc1ccc(C(=O)N(CN2CCCC2=O)c2ccc(F)cc2)cc1", "inhibition": "3.26%"},
      {"smiles": "O=C(NCCCN1CCCC1=O)c1cccc(S(=O)(=O)NCc2ccccc2)c1", "inhibition": "-4.88%"},
      {"smiles": "CCOCCCNC(=O)C1(O)c2cc(Br)ccc2NC(=O)N1c1ccc(C)c(C)c1", "note": "(configuration not stated)", "inhibition": "0.25%"},
      {"smiles": "CO/N=C(/CS(=O)(=O)c1ccc(Br)cc1)c1ccc(OC)cc1", "inhibition": "0.43%"},
      {"smiles": "COc1cccc(NC(=O)C(Sc2nc3ccccc3c(=O)n2CC(C)C)c2ccccc2)c1", "note": "(configuration not stated)", "inhibition": "0.44%"},
      {"smiles": "CCOC(=O)c1cnc(SCc2nc(N)nc(Nc3ccc(OC)cc3)n2)nc1N", "inhibition": "0.61%"},
      {"smiles": "O=C(c1cc2sccc2n1Cc1ccc(F)cc1)N1CCc2ccccc21", "inhibition": "-17.1%"},
      {"smiles": "CCCOc1ccc(Cc2c(O)nc(N)[nH]c2=O)cc1C", "inhibition": "-5%"},
      {"smiles": "CCc1c(Nc2ccccc2Cl)nc(N)[nH]c1=O", "inhibition": "1.61%"},
      {"smiles": "COC(=O)NC1(C(F)(F)F)NC(=O)N(C2CCCCC2)C1=O", "note": "(configuration not stated)", "inhibition": "13.8% (active)"},
      {"smiles": "COC(=O)c1ccc(COC(=O)c2cnccn2)cc1", "inhibition": "4.2%"},
      {"smiles": "COC(=O)C1CC2=C(CC(C)(C)CC2=O)N(c2ccccc2)C1=O", "note": "(configuration not stated)", "inhibition": "-3.14%"},
      {"smiles": "O=C(Nc1c(C(=O)N2CCCCC2)cnn1-c1ccccc1)c1ccco1", "inhibition": "2.51%"},
      {"smiles": "Cc1cc(C)c(NC(=O)CSc2nc3ccncc3[nH]2)c(C)c1", "inhibition": "-1.6%"},
      {"smiles": "O=S(=O)(NCCSc1ccccn1)c1ccc(Cl)cc1", "inhibition": "4.09%"},
      {"smiles": "Cc1c(C(=O)N2CC(C)OC(C)C2)sc2nc(-c3ccccc3)cn12", "note": "(configuration not stated)", "inhibition": "-2.9%"},
      {"smiles": "CN(C(=O)c1cccc(NC(=O)Cc2cccc(NC(=O)C3CCCN(C(=O)C4CC4)C3)c2)c1)C1CCC1", "note": "(configuration not stated)", "inhibition": "1.11%"},
      {"smiles": "CCN(C(=O)COc1cccnc1[N+](=O)[O-])C1CCS(=O)(=O)C1", "note": "(configuration not stated)", "inhibition": "3.82%"},
      {"smiles": "CCNC(=S)N1CCC(c2nc3cc(C)c(C)cc3[nH]2)CC1", "inhibition": "0.08%"},
      {"smiles": "CCC1C(C#N)=C(SC)NC2=C1C(=O)CC(C)(C)C2", "note": "(configuration not stated)", "inhibition": "-65.6%"},
      {"smiles": "CCCc1nc2ccccc2n1C(C)C(=O)NC(C)(C)C", "note": "(configuration not stated)", "inhibition": "1.17%"},
      {"smiles": "Fc1ccc(CNCc2ccc(Br)cc2)cc1", "inhibition": "1.89%"},
      {"smiles": "O=c1/c(=C/c2ccc(CNS(=O)(=O)c3ccccc3)o2)sc2n1CCN=2", "inhibition": "-17.6%"},
      {"smiles": "C=CCSc1nc2c(c(=O)[nH]1)C(C(C)C)C(C#N)=C(N)O2", "note": "(configuration not stated)", "inhibition": "-5.98%"},
      {"smiles": "CC1(C(=O)NCc2ccco2)Cc2c(-c3ccc4c(c3)OCO4)ccnc2O1", "note": "(configuration not stated)", "inhibition": "-9.86%"},
      {"smiles": "O=C(CSc1nc2ccccc2o1)N1c2ccccc2Sc2ccc(Cl)cc21", "inhibition": "-0.49%"},
      {"smiles": "CCOC(=O)c1cc2ccccc2n1CC(=O)c1ccccc1", "inhibition": "-2.72%"},
      {"smiles": "Cc1cccc(C)c1NC(=O)C1CCCN1C(=O)OC(C)(C)C", "note": "(configuration not stated)", "inhibition": "0.37%"},
      {"smiles": "CCOC(=O)C1CCN(C(=O)c2cccc(S(=O)(=O)N(CC)c3ccccc3)c2)CC1", "inhibition": "-9.7%"},
      {"smiles": "O=C1NC(=O)C(CCc2ccccc2)(c2ccccc2)N1", "note": "(configuration not stated)", "inhibition": "2.82%"},
      {"smiles": "CCCOc1cccc(C(=O)Nc2ccccc2C(=O)N2CCN(C)CC2)c1", "inhibition": "-3.82%"},
      {"smiles": "Cc1ccc(C)c(NC(=O)c2ccc(OC(=O)c3ccco3)cc2)c1", "inhibition": "-2.18%"},
      {"smiles": "O=C(NC1CCCC1)C1CC(=O)N(c2ccc(F)cc2)C1", "note": "(configuration not stated)", "inhibition": "1.14%"},
      {"smiles": "CCOc1ccc(C(=O)NCCCN2CCCC2=O)cc1", "inhibition": "2.32%"},
      {"smiles": "Cc1cc(NC(=O)COn2nnc3ccccc32)no1", "inhibition": "10.7% (active)"},
      {"smiles": "CCCC1CCC(=NNC(=S)NCCc2ccccc2)CC1", "note": "(configuration not stated)", "inhibition": "-1.2%"},
      {"smiles": "COc1ccc(C(=O)O)cc1S(=O)(=O)NCc1cccnc1", "inhibition": "-3.06%"},
      {"smiles": "Cc1ccc2nsnc2c1S(=O)(=O)N1CCCC1C(=O)O", "note": "(configuration not stated)", "inhibition": "5.41%"},
      {"smiles": "Cc1ccc(S(=O)(=O)N2CCC(C(=O)N[C@@H](C)C(=O)NCc3ccco3)CC2)cc1", "inhibition": "0.13%"},
      {"smiles": "CCC[C@H]1CCCC/C=C\\CCCC(=O)OCCN1C(=O)OC(C)(C)C", "inhibition": "13.5% (active)"},
      {"smiles": "OCC1OC(n2cnc3c(N4CCCC4)ncnc32)C(O)C1O", "note": "(configuration not stated)", "inhibition": "-4.64%"}
    ]}
  ]
}
